Data as given in PubChem BioAssay (NCI).
Values joined by “and” are separate entries in the source; they are usually repeats but may differ in a detail not shown here. Identical values can stand only once. This is part of a sample that, as a whole, favours compounds with a hit. Of some 83,000 tested, about 20% had one in any assay.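 Values shown are percent growth following 48 h exposure of cells in 96-well plates to a single concentration of compound; below 10 was considered active.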 Values without a mark were called inactive. Active and inactive are the calls of the source.

These compounds were tested on SK-MEL-2 melanoma (assay: NCI-60 one-dose screen, 48 h (100 = growth as untreated, 0 = no growth, -100 = all killed)). Conditions: 10 µM unless noted.
In the case of CCc1cccc2c3c(sc12)C(c1ccc(F)cc1)C(C#N)=C(/N=C/c1ccc(Cl)cc1)O3 (stereo not given), the growth is reported as -7.31% (active).
In the case of Cc1ccc2c(n1)C(=O)C(Cl)=C(Nc1ccc(C(=O)OC(C)(C)C)cc1)C2=O, the growth is reported as 116% [9.25 µM].
With Clc1ccc2[nH]cc(-c3cncn3CCc3ccc4c(c3)OCO4)c2c1 the growth was 86.4%.
CCCCCCCCCC(=O)NC(C)(C)C(=O)N1CCC[C@H]1C(=O)N[C@@H](CC(C)C)C(=O)N[C@@](C)(CC)C(=O)N[C@@H](CCC(N)=O)C(=O)N[C@H](CCC(N)=O)C(=O)NC(C)(C)C(=O)NC(C)(C)C(=O)N[C@@H](CCC(N)=O)C(=O)N[C@H](CC(C)C)C(=O)N[C@H](CO)CC(C)C was tested, and the growth was -86.8% (active) and -74.3% (active).
In the case of C=C1CCc2nc(SCC(=O)O)ccc2N1, the growth is reported as 104%.
CC[C@]12C=CCN3CC[C@@]4(c5ccc(OC)cc5N(C)[C@H]4[C@@](O)(C(=O)OC)[C@@H]1OC(=O)CCN1CCc4ccccc4C1)[C@@H]32 gave a growth of 108%.
Compound CCOC(=O)c1cccnc1Nc1ccc(NC(=O)Nc2ccc(Cl)c(C(F)(F)F)c2)cc1 has a growth of 37.2%.
In the case of Cc1ccc(S(=O)(=O)NCCCNc2nccc(-c3[nH]c(-c4ccccc4)nc3-c3ccc(F)c(O)c3)n2)cc1, the growth is reported as 24.8%.
In the case of O=C(CSc1nnc(-c2ccc(Cl)cc2)n1-c1ccccc1)Nc1ccc(Cl)cc1, the growth is reported as 87.3%.
Compound Cc1ccc2c(n1)C(=O)C(Cl)=C(Nc1ccc(C(F)(F)F)cc1)C2=O has a growth of 103%.
In the case of CC(=O)C1=C(C)NC(NNc2ccccc2)=NC1c1ccc([N+](=O)[O-])cc1 (stereo not given), the growth is reported as 102%.
In the case of NC(N)=NS(=O)(=O)c1ccc(N=Nc2c(N)nn(-c3ccc([N+](=O)[O-])cc3[N+](=O)[O-])c2N)cc1, the growth is reported as 106%.
For NCCNC(=O)c1cccc(COc2ccccc2NC(=O)c2cc(Br)c(Br)[nH]2)c1, the growth was 101%.
COC(=O)CCCNCCCn1ccc2cc(NCc3cccc(-c4ccccc4)c3C)ccc21 showed a growth of 95.6%.
O=C(CCCCCCN1CC(=O)N2[C@@H](c3ccccc3Br)c3[nH]c4ccccc4c3C[C@H]2C1=O)NO showed a growth of 39.3%.
CCCCOc1ccc(S(=O)(=O)N2CCN(c3nc(C)cc(N4CCOCC4)n3)CC2)cc1 was tested, and the growth was -8.8% (active).
In the case of NS(=O)(=O)c1ccc(CCn2c(-c3ccc(C(=O)O)cc3)nc(-c3ccccc3)c2-c2ccccc2)cc1, the growth is reported as 104%.
N#C/C(=N\Nc1ccc(F)cc1)C(=O)Nc1cc(-c2ccccc2)nn1-c1ccccc1 was tested, and the growth was 4.66% (active).
Compound Cn1c2nc3ccccc3c-2cc2ccccc21 has a growth of 105%.
NS(=O)(=O)c1nnc(/N=C/c2c(O)[nH]c3ccccc23)s1 gave a growth of 114%.
With NC(=O)c1c(NC(=O)c2ccc(C(F)(F)F)cc2)sc2c1CCC(=O)C2 the growth was 51.3%.
Compound O=C(N/N=C\c1ccc([N+](=O)[O-])cc1)c1ccc2nc(-c3ccc(Br)cc3)[nH]c2c1 has a growth of 51.9%.
For C#CCN(C)CCCOc1ccc(NC(=O)CCCCCCC(=O)NO)cc1Cl, the growth was 32.7%.
Fc1cc(F)cc(NNC(=S)c2ccccc2)c1 gave a growth of 76%.
With Fc1ccc(-c2cn3c(-c4c[nH]c5ccc(Br)cc45)csc3n2)cc1 the growth was 90.5%.
With CC[C@]12C=CCN3CC[C@]4(C(=C(C(=O)OC)C1)Nc1cc5c(cc14)[C@@H]1[C@H](O5)[C@@H](O)[C@@]4(CC)CC(C(=O)OC)=C5Nc6cc(O)ccc6[C@@]56CCN1C46)C32 (stereo not given in full) the growth was 16.1%.
In the case of Cc1cc(C)cc(NC2=C(Cl)C(=O)c3nc(C)ccc3C2=O)c1, the growth is reported as 85.5%.
Compound COc1ccc2c(c1)c(-c1nn3cc(-c4ccncc4)nc3s1)cn2C has a growth of 104%.
In the case of COC(=O)N1CCN(CCNCc2ccc(NC(=O)c3ccc(C)c(C#Cc4cnc5cccnn45)c3)cc2C(F)(F)F)CC1, the growth is reported as 4.46% (active).
CC(C)(O)c1cncc(-c2ccc3ncc(C#N)c(N4CCc5cc(F)c(Cl)cc54)c3c2)c1 was tested, and the growth was -5.06% (active).
O=C(/C=C/c1ccc(F)cc1)Nc1cccc2cccnc12 showed a growth of 107%.
Compound C#CCN(C)CCCOc1ccc(NCc2ccc(C(=O)NO)cc2)cc1Cl has a growth of 15%.
In the case of COCCOc1ccc2ncc(C#Cc3cncc(C(=O)Nc4ccc(CN5CCN(C)CC5)c(C(F)(F)F)c4)c3)n2n1, the growth is reported as -82.7% (active).
CC(C)NC(=O)c1cc(-c2ccc(NC(=O)Nc3ccc(F)cc3)cc2)nc2cccnc12 gave a growth of 120%.
O=C1c2ccccc2C23C(=C(c4cncnc4)c4ccccc42)CCCN13 (stereo not given) gave a growth of 106%.
N#Cc1cccc(-c2cc(-c3ccc4c(c3)OCCO4)[nH]n2)c1 gave a growth of 47.3%.
CCC(=C(c1ccc(OCCN(C)C)cc1)c1ccc(OCCN(C)C)cc1)c1ccc(Cl)cc1 was tested, and the growth was -41.8% (active).
Work on COc1ccccc1/C=C1\Oc2ccc(O)c(O)c2C1=O yielded a growth of 102%.
With CN1CCN(c2ccc(Nc3nc(NCCCNS(=O)(=O)c4ccccc4)c4sccc4n3)cc2)CC1 the growth was 106%.
Work on Nc1nc(=O)n([C@H]2C[C@H](O)[C@@H](CO)O2)cc1C=O yielded a growth of 109%.
